Results on eleven molecules are retold here after PubChem BioAssay (NCI).

Test systems include SR leukemia; RPMI-8226 leukemia; OVCAR-8 ovarian; OVCAR-5 ovarian; OVCAR-4 ovarian; SK-OV-3 ovarian; IGROV1 ovarian; OVCAR-3 ovarian; HS 578T breast; NCI/ADR-RES ovarian.
Assay in all cases: NCI-60 one-dose screen, 48 h (100 = growth as untreated, 0 = no growth, -100 = all killed)
What all share (settings): 10 µM unless noted

Compounds without any hit were thinned out: in the full panel of roughly 83,000, 20% have a hit.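 A percent growth of 40 corresponds to 60% growth inhibition; 0 means no net growth; -100 means all cells died. Active threshold: below 10.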 Unmarked numbers belong to inactive results. Active and inactive are the calls of the source.

For the molecule `NC1(CO)COC(c2ccccc2)OC1` (stereo not given), the growth in the assay on SR leukemia is 83.5%; in the assay on RPMI-8226 leukemia it was 108%; in the assay on OVCAR-8 ovarian, 103%; in the assay on OVCAR-5 ovarian it was 94.9%; in the assay on OVCAR-4 ovarian it was 130%; in the assay with SK-OV-3 ovarian it was 101%. Also, the growth in the assay with IGROV1 ovarian was 104%; with OVCAR-3 ovarian, 126%; in the assay with HS 578T breast, 106%; with NCI/ADR-RES ovarian it was 113%.

In the case of `COc1ccc(C2=CN3CC=CC3CC2=O)cc1` (stereo not given), the growth is 94.4% in the assay with SR leukemia; 104% with RPMI-8226 leukemia; 103% with OVCAR-8 ovarian; 110% in the assay on OVCAR-5 ovarian; 98.9% with OVCAR-4 ovarian; 102% in the assay on SK-OV-3 ovarian. Besides, the growth in the assay with IGROV1 ovarian is 104%; in the assay with OVCAR-3 ovarian, 102%; in the assay with HS 578T breast it was 104%; with NCI/ADR-RES ovarian it was 103%.

For the molecule `C#Cc1cccc(Nc2nc(C)nc3cc(NC(=O)CCl)ccc23)c1`, the growth was -40.4% (active) in the assay with SR leukemia; -47.5% (active) with RPMI-8226 leukemia; -15.4% (active) in the assay on OVCAR-8 ovarian; -84.7% (active) in the assay on OVCAR-5 ovarian; -42.2% (active) in the assay with OVCAR-4 ovarian; 8.47% (active) with SK-OV-3 ovarian. The growth is -56.7% (active) with IGROV1 ovarian, -88.2% (active) with OVCAR-3 ovarian, -11.6% (active) with HS 578T breast and -22% (active) with NCI/ADR-RES ovarian.

For `COC(=O)c1c2c(c(C)[n+]([O-])c1C)C(=O)C(NCc1cccc(Cl)c1)=CC2=O`, the growth with SR leukemia is 9.98% (active); in the assay with RPMI-8226 leukemia, 26.9%; in the assay on OVCAR-8 ovarian, -5.76% (active); with OVCAR-5 ovarian, 40.6%; in the assay on OVCAR-4 ovarian it was -76% (active); with SK-OV-3 ovarian, 81.3%. The growth in the assay on IGROV1 ovarian was 2.76% (active); in the assay on OVCAR-3 ovarian it was -23.9% (active); in the assay on HS 578T breast it was 79.1%; with NCI/ADR-RES ovarian, 0.849% (active).

Consider `Cc1nn(-c2cc(NC3CCC(O)CC3)c3c(=O)[nH]c(CCC(F)(F)F)cc3c2)c2c1C(=O)CC(C)(C)C2` (stereo not given), for which the growth in the assay on SR leukemia was 25.9%; in the assay with RPMI-8226 leukemia it was 40.7%; in the assay with OVCAR-8 ovarian it was 52.1%; with OVCAR-5 ovarian, 85.3%; with OVCAR-4 ovarian, 66.8%; in the assay on SK-OV-3 ovarian, 36.3%. In addition, the growth in the assay with IGROV1 ovarian was 55.2%; in the assay on OVCAR-3 ovarian, 70%; with HS 578T breast, 34.4%; in the assay with NCI/ADR-RES ovarian, 72%.

For `CSc1nn2c(-c3ccc4ccccc4c3)ccnc2c1C#N`, the growth in the assay with SR leukemia is 13.8%; in the assay with RPMI-8226 leukemia it was 24.1%; with OVCAR-8 ovarian it was 23%; in the assay with OVCAR-5 ovarian it was 46.7%; in the assay with OVCAR-4 ovarian it was 1.79% (active); in the assay with SK-OV-3 ovarian it was 12.8%. The growth was 20.5% with IGROV1 ovarian, -26% (active) with OVCAR-3 ovarian, 33.6% with HS 578T breast and 2.07% (active) in the assay with NCI/ADR-RES ovarian.

As to `C=C(c1ccc(OC)c(/C=C/C(=O)c2ccc3c(c2)OCO3)c1)c1cc(OC)c(OC)c(OC)c1`, the growth was 6.41% (active) in the assay on SR leukemia; 11.7% in the assay on RPMI-8226 leukemia; 6.09% (active) in the assay with OVCAR-8 ovarian; 36.6% in the assay on OVCAR-5 ovarian; 38.9% with OVCAR-4 ovarian; 27.4% with SK-OV-3 ovarian. Besides, the growth in the assay with IGROV1 ovarian is 35.2%; in the assay with OVCAR-3 ovarian, 1.16% (active); in the assay with HS 578T breast, 40.8%; in the assay with NCI/ADR-RES ovarian, 5.57% (active).

Turning to `CCOc1c(OC)cc2c(c1O)C(=O)N[C@@H]1[C@@H](O)[C@@H](O)[C@H](O)C[C@@H]21`, the growth in the assay on SR leukemia was 89.2%; in the assay on RPMI-8226 leukemia it was 103%; with OVCAR-8 ovarian, 101%; with OVCAR-5 ovarian, 98.7%; in the assay on OVCAR-4 ovarian, 107%; in the assay on SK-OV-3 ovarian it was 98.1%. Further, the growth was 102% with IGROV1 ovarian, 102% in the assay on OVCAR-3 ovarian, 100% with HS 578T breast and 110% with NCI/ADR-RES ovarian.

Consider `Cc1cn(-c2cc(NC(=O)c3cncc(C#Cc4c(N)ncc5ccc(F)cc45)c3)cc(C(F)(F)F)c2)cn1`, for which the growth with SR leukemia was 51.4%; with RPMI-8226 leukemia, 55.1%; with OVCAR-8 ovarian, 65.2%; in the assay on OVCAR-5 ovarian it was 46.2%; with OVCAR-4 ovarian it was 79.6%; in the assay with SK-OV-3 ovarian it was 87.6%. Also, the growth is 32.9% in the assay on IGROV1 ovarian, 84.5% with OVCAR-3 ovarian, 54.6% with HS 578T breast and 79.1% in the assay with NCI/ADR-RES ovarian.

For `COc1cccc(/C=C/C(=O)c2cc3c(N)c(C(=O)Nc4cccc5ccccc45)sc3nc2C)c1`, the growth in the assay on SR leukemia is 12.5%; with RPMI-8226 leukemia, -18.9% (active); in the assay with OVCAR-8 ovarian, 3.72% (active); in the assay with OVCAR-5 ovarian, 15.8%; with OVCAR-4 ovarian it was 56.8%; with SK-OV-3 ovarian it was 56.2%. For the same molecule, the growth with IGROV1 ovarian was -3.98% (active); in the assay on OVCAR-3 ovarian it was -17% (active); in the assay on HS 578T breast, 15%; in the assay with NCI/ADR-RES ovarian, 4.18% (active).

Turning to `Cc1ccc(C)c2c(C)c(C(=O)Nc3cccc(-n4cccn4)c3)oc12`, the growth in the assay with SR leukemia was 56.7% [50 µM]; in the assay with RPMI-8226 leukemia, 43.8% [50 µM]; with OVCAR-8 ovarian, 42.4% [50 µM]; with OVCAR-5 ovarian it was 93.6% [50 µM]; in the assay on OVCAR-4 ovarian, 50.4% [50 µM]; with SK-OV-3 ovarian, 111% [50 µM]. The growth with IGROV1 ovarian was 76.3% [50 µM]; in the assay with OVCAR-3 ovarian, 82% [50 µM]; in the assay on HS 578T breast, 81.1% [50 µM]; with NCI/ADR-RES ovarian, 54.3% [50 µM].
